Compound activity deposited in PubChem BioAssay by National Center for Advancing Translational Sciences (NCATS).
IL-1B inflam inh – inhibitors of inflammasome signaling (IL-1 beta secretion) | THP-1 LPS/ATP IL-1B secretion, AlphaLISA, 16 h; active compounds read low | activity change, % at 57.5 µM | 360,000 compounds, 4.7% hits | AID 743279; in the data active = activity change below about -50%; inconclusive = mostly about -30% to -49%
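Secreted IL-1B measured by AlphaLISA bead assay after 16 h compound exposure of THP-1 cells; compounds (final up to 57.5 uM) added 1 h before LPS (250 ng/mL) and ATP (1.25 mM) stimulation; lower signal means less secretion.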
HT1080NT lethal – kills 2HG-producing HT-1080-NT fibrosarcoma cells. Potency, µM (top dose mostly 46.1 µM), for inactives: at the top dose activity, negative = less viability, actives largely listed as cytotoxic. HT-1080-NT fibrosarcoma viability, CellTiter-Glo ATP luminescence, 48 h. 360,000 compounds, 1.6% hits;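 note: NT is the 2HG producing partner of a matched IDH1 knockdown line; potency is the fitted concentration of half-maximal effect; 0% = DMSO-treated cells and -100% = media-only wells without cells; nearly all actives have a fitted effect of over 55% in size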
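750 cells/well, RPMI + 5% FBS; 2 h settle, compound pin-transfer, 48 h at 37 degrees C. CellTiter-Glo 10 min RT, luminescence. Normalized to DMSO and media-only wells.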
HT1080 IDH1KD tx – HT-1080 IDH1 knockdown cell toxicity (counter line) | AID 686971 | 360,000 compounds, 2% hits | Potency, µM (series often up to 46.1 µM), inactives show top-dose activity, negative = toxicity, most hits filed as cytotoxic | HT-1080 IDH1 knockdown viability, ATP luminescence, 48 h;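 note: potency is the fitted concentration of half-maximal effect; 0% = DMSO wells and -100% = cell-free medium wells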
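Luminescent ATP read-out (CellTiter-Glo, 10 min at room temperature) after 48 h compound exposure at 37 °C gave viability of IDH1-knockdown HT-1080 cells. Activity was normalised to DMSO and cell-free wells, then fitted as concentration-response curves.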
DT40 TDP1 no CPT – qHTS for Inhibitors of human tyrosyl-DNA phosphodiesterase 1 (TDP1): qHTS in cells in absence of CPT | DT40 Tdp1-/- hTDP1 cells, no CPT, ATP luminescence, 48 h | Potency, µM (doses to about 46.2 µM), without a hit: at the highest dose activity change, negative = growth inhibition, hits mostly inhibitors | 420,000 compounds, 15% hits; note: potency is the fitted concentration of half-maximal effect; nearly all actives have a fitted effect of over 55% in size
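Compound effects on proliferation are scored in DT40 Tdp1-/-;hTDP1 cells in the absence of CPT. ATP levels (CellTiter-Glo luminescence) are recorded after a ≥48 hr, 37 °C incubation.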
DT40 TDP1 CPT – DT40-hTDP1 cell growth loss with CPT. 420,000 compounds, 12% hits. chicken DT40 Tdp1-/-;hTDP1 cells + 20 nM CPT, ATP luminescence, 48 h. Potency, µM (series often up to 46.2 µM), for inactives: top-dose activity change, negative = growth inhibition, hits mostly inhibitors; note: potency is the fitted concentration of half-maximal effect; nearly all actives have a fitted effect of over 55% in size
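Chicken DT40 Tdp1-/- cells complemented with human TDP1, 400 cells/well, exposed to compounds plus 20 nM camptothecin for at least 48 h at 37 C; viability read as ATP content by CellTiter-Glo luminescence.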
* marks the source's active call; other numbers are inactive results; i = inactive; ? = inconclusive; · = no result given; ! = repeats disagree; [ ] = remark or other dose. An excerpt weighted towards active compounds, which were near 19% of everything screened. Unless noted, calls come from the whole dose curve; as a rule, active = well fitted curve in the direction sought with a large enough effect; inconclusive = small, poorly fitted or top-dose-only effect, or another doubt; inactive = no such curve, though single readings can be large; an effect the other way counts as inactive or inconclusive. Unless noted, % is set by controls: 0 for no effect and ±100 for the full control effect.

SMILES	IL-1B inflam inh	HT1080NT lethal	HT1080 IDH1KD tx	DT40 TDP1 no CPT	DT40 TDP1 CPT
COc1ccc(CCNc2ncnc3nc[nH]c23)cc1	·	·	·	6.3µM*	2.8µM*
O=C(NCCN1CCOCC1)c1sc2cc(Cl)ccc2c1Cl	?	?	-3%	?	-1%
O=C(NC(=S)N1CCN(C/C=C/c2ccccc2)CC1)c1ccco1	1	5%	1%	21µM*	?
CCOC(=O)[C@]12CCCC=C1N(Cc1ccc(Cl)cc1Cl)C(=O)[C@H](CC(=O)N1CCOCC1)C2	8	-3%	2%	15µM*	?
Cc1cccc(OCC(=O)Nc2ccc(NC(=O)c3ccccc3)cc2)c1	10	7%	11%	-1%	6%
O=C1OCC2=C1C(c1ccc3c(c1)OCO3)c1cc3c(cc1O2)OCO3 (stereo unspecified)	6	3.3µM*	6.5µM*	2.3µM*	2.1µM*
COc1ccc(-c2nc3scc(CCNS(=O)(=O)c4c(C)noc4C)n3n2)cc1OC	·	·	·	?	-21%
O=C(CC12CCC(CC1)C2)NCc1ccc2c(c1)OCO2	16	-15%	1%	-5%	-9%
CCC(Oc1ccccc1F)C(=O)N1CCC(c2nc3ccccc3s2)CC1 (stereo unspecified)	·	·	·	16µM*	?
CCOc1ccccc1NC(=O)C(NC(=O)C1CCC(C)CC1)C(C)C (stereo unspecified)	25	2%	19%	4%	-2%
OCC1(Cc2ccccc2)CCN(C2CCN(c3ccccc3F)CC2)CC1	-85*	-13%	2%	23µM*	?
C=CCn1c2ccccc2c2nn(C)c(=S)nc21	-5	-18%	-7%	-25%	0%
O=C(NC(=S)N1CCN(c2ccc(Cl)cc2[N+](=O)[O-])CC1)c1ccco1	12	-11%	-12%	?	?
COc1cccc(N2CCN(C(=O)c3ccc(Cn4c(=O)[nH]c5cc(OC)c(OC)cc5c4=O)cc3)CC2)c1	·	·	·	4.1µM*	9.2µM*
Cc1cccc(NNC(N)=S)c1	11	6%	15%	?	?
CCOC(=O)c1ccc(NC(=O)c2cccc(S(=O)(=O)N3CCOCC3)c2)cc1	-25	-29%	-29%	12µM*	?
O=C(C[n+]1csc2ccccc21)c1cccc([N+](=O)[O-])c1	·	·	·	10µM*	11µM*
Cc1ccc(C(=O)Nc2ccc(C(=O)N/N=C/c3ccccn3)cc2)cc1	0	?	?	?	-30%
O=C(Nc1ccccc1)Nc1ccncc1	0	-17%	-11%	21µM*	?
O=Cc1ccnc(-c2ccc(OC(=O)c3ccco3)cc2)n1	-86*	4%	-14%	5.8µM*	5.2µM*
CC(=O)c1c(C)[nH]c(C(=O)Nc2cccc(C#N)c2)c1C	-4	-6%	-3%	16µM*	-20%
Cc1cc(N)cc(C)c1-c1c(Br)cc(N)cc1Br	14	?	?	18µM*	13µM*
Cc1cc(CNC(=O)C2CCC(=O)N(Cc3ccccc3F)C2)nn1C (stereo unspecified)	1	3%	-2%	10%	13%
COc1cc2[nH]c(=S)nc(NCc3ccc(C)cc3)c2cc1OC	-8	3%	1%	23µM*	?
c1ccc(-c2ccccc2OCCCN2CCCCC2)cc1	-15	-8%	-15%	15µM*	16µM*
SMILES	IL-1B inflam inh	HT1080NT lethal	HT1080 IDH1KD tx	DT40 TDP1 no CPT	DT40 TDP1 CPT
CC(Sc1nnc(Cc2ccccc2)o1)C(=O)Nc1ccccc1[N+](=O)[O-] (stereo unspecified)	-5	0%	0%	-27%	-8%
CCn1nc(C)c2c(-c3ccccc3)cc(=O)n(C(C)C(=O)Nc3ccc(OC)c(OC)c3)c21 (stereo unspecified)	·	·	·	16µM*	10µM*
CC(=O)Oc1ccc2c(c1)CCC1C2CC[C@]2(C)C(=O)CCC12 (stereo partly specified)	·	·	·	-9%	3%
Cc1cc(C)c2cccnc2c1O	·	·	·	1.1µM*	1.3µM*
CCC(=O)N1c2ccccc2CC1C(=O)NCc1cc(OC)ccc1OC (stereo unspecified)	·	·	·	-14%	-25%
Cc1ccc(C(=O)N2CCN(c3ccc(C(F)(F)F)cn3)CC2)c(C)c1	8	-7%	-18%	21µM*	16µM*
Cc1cccc(C(=O)NNC(=O)c2ccccc2[N+](=O)[O-])c1	13	0%	-2%	-3%	1%
Cc1cc(/C=C2\NC(=O)NC2=O)c(C)n1-c1ccc(N2CCOCC2)cc1	-6	18%	21%	21µM*	?
CCN1CCS/C1=C\C=C\C1=[N+](CC)CCS1	-16	4.6µM*	5.2µM*	0.21µM*	0.73µM*
CCCc1nc(SCC(=O)Nc2nnc(SCC)s2)c2c(=O)n(C)c(=O)n(C)c2n1	27	10%	9%	2.9µM*	4.1µM*
COC(=O)c1cccc(C#CC(NP(=O)(c2ccccc2)c2ccccc2)c2ccccc2)c1 (stereo unspecified)	-64*	-19%	-28%	?	26µM*
CCOC(=O)c1[nH]c2c(c1-c1ccccc1)C(=O)CC(c1ccc(OCC)cc1)C2 (stereo unspecified)	-14	-17%	-21%	-1%	-25%
CCOc1ccc(S(=O)(=O)N(CC(=O)Nc2cccnc2)c2ccccc2)cc1	·	·	·	16µM*	?
CCOC(=O)/C(=C/c1ccc(OC(=O)c2ccccc2)cc1)C(C)=O	i	-14%	-13%	?	18µM*
CCc1nc2cc(C(=O)N3CCCN(C=O)CC3)cc(NC(=O)c3ccccc3OC)c2n1C	·	·	·	-12%	15%[9.04 µM]
CCn1c(COC(=O)CNC(=O)c2ccccc2)nc2cc(S(=O)(=O)N(C)C)ccc21	-2	-21%	-1%	-16%	-20%
COc1ccc(C2c3[nH]c4ccc(OC)cc4c3CCN2C(=O)Nc2ccccc2)cc1 (stereo unspecified)	·	·	·	?	23µM*
COc1ccc(CC(=O)NNC(=O)c2nn(Cc3ccccc3)c(=O)c3ccccc23)cc1OC	42	-27%	-6%	-28%	-17%
COc1cccc(NC(=O)CCNS(=O)(=O)c2ccc3c(c2)CC(C)N3C(=O)C2CC2)c1 (stereo unspecified)	33	-1%	-2%	-24%	?
CC1CCN(S(=O)(=O)c2ccc(C(=O)Nc3nnc(C4=COCCO4)o3)cc2)CC1	71	-29%	?	?	23µM*
O=c1c2ccc(Cl)cc2[nH]c(=S)n1CCC1=CCCCC1	-4	24%	23%	-25%	-20%
CCC(C)NC(=O)c1ccc2nc(Cc3ccc(OC)cc3)oc2c1 (stereo unspecified)	-1	3%	-3%	?	?
